Measurements as given in PubChem BioAssay (NCATS).
A number with no mark means an inactive call. Inconclusive results are not listed. Calls of active or inactive are those of the source. Unless noted, the call rests on the fitted dose curve; in most records, active means well fitted curve in the direction sought with a large enough effect; inconclusive means small, poorly fitted or top-dose-only effect, or another doubt; inactive means no such curve, though single readings can be large; an effect the other way counts as inactive or inconclusive.

Experiments:
[1] = target: Cytochrome P450 1A2 (Homo sapiens) (UniProt P05177); assay: p450-cyp1a2 (AID 410; calls by dose curve; further: potency means the concentration at half of the fitted maximal effect)
Cytochrome P450 1A2 (Homo sapiens), sequence (P05177 whole entry, looked up): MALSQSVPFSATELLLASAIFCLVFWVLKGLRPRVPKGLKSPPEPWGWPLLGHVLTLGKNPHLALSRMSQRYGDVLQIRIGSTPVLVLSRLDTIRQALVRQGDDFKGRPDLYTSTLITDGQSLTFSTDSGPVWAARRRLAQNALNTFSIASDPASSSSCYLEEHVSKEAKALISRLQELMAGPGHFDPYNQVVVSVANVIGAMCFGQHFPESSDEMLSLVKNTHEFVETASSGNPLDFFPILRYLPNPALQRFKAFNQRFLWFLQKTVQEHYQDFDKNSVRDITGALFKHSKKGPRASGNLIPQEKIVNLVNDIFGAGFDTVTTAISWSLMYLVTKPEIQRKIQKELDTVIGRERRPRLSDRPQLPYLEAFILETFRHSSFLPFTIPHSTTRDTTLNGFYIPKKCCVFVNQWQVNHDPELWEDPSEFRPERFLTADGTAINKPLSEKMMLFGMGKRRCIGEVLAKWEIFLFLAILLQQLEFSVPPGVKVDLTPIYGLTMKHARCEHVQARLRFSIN
Method in brief: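 Luminescent readout of luciferin formed from Luciferin-ME by human CYP1A2; data normalized against complete inhibition by 57 uM furafylline. Enzyme 20nM, substrate 100uM at Km, 100mM KPO4 buffer, 60 min reaction at room temperature.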

[2] = target: Glucocorticoid receptor (Homo sapiens) (UniProt P04150); assay: GR-GFP Redistribution (AID 450;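 active means compounds whose dose series gives a full or clear partial fitted curve of increased nuclear translocation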; further: potency means the concentration at half of the fitted maximal effect)
Glucocorticoid receptor (Homo sapiens), sequence (P04150 whole entry, looked up, the tested form may be a part): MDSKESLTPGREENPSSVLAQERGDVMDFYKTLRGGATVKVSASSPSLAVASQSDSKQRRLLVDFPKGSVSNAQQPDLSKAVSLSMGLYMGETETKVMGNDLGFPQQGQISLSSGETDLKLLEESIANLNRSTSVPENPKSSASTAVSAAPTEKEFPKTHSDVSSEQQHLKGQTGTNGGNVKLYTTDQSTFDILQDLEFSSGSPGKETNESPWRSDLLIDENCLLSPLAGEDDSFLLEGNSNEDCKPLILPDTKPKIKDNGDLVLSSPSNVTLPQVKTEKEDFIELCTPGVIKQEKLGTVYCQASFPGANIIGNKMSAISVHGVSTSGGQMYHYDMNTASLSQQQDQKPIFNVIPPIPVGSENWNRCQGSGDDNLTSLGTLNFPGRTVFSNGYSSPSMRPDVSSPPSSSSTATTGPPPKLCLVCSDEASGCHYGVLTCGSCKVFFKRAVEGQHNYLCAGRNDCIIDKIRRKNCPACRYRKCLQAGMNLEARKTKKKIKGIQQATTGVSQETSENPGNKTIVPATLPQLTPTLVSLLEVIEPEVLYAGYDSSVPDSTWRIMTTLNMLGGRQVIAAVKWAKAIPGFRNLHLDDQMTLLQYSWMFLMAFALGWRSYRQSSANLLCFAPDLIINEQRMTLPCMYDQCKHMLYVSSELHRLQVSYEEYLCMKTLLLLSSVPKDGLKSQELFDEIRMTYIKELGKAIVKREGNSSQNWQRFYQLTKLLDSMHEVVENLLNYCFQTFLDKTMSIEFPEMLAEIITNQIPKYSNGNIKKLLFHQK

[3] = target: Glucocorticoid receptor (Homo sapiens) (UniProt P04150); assay: GR-EFC Redistribution (AID 451; calls by dose curve; further: potency means the concentration at half of the fitted maximal effect); conditions: CHO-K1 GR-EFC translocation, beta-gal luminescence, 2 h
Method in brief: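 CHO-K1 cells stably expressing nuclear-localized β-gal enzyme acceptor and GR fused C-terminally to the enzyme donor fragment; ligand-driven nuclear translocation restores β-gal by complementation. Compounds titrated up to 46 uM final, 2 h at 37 °C; luminescence read.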

[4] = target: Mitogen-activated protein kinase 10 (Mus musculus) (UniProt Q61831); assay: JNK3 AlphaScreen Assay (AID 530; active means well fitted curve in either direction with a large enough effect, not every such curve was filed as active;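 further: kinase came from lysate of stimulated human HepG2 cells; signal reports phosphorylation of biotinylated GST-cJun 1-79 at Ser73 with 10 µM ATP; series mostly up to about 57 µM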)
Method in brief: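 Inhibitors reduce antibody binding to phosphorylated biotin-cJun, lowering AlphaScreen luminescence. Lysates from HepG2 cells pre-activated by IL-1beta plus TNF-alpha supplied JNK3; compounds were titrated.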

[5] = target: Cytochrome P450 2C9 (Homo sapiens) (UniProt P11712); assay: qHTS Assay for Inhibitors and Substrates of Cytochrome P450 2C9 (AID 883); further: nearly all actives have a fitted effect of over 60% in size; further: potency means the concentration at half of the fitted maximal effect
Cytochrome P450 2C9 (Homo sapiens), sequence (P11712 whole entry, looked up): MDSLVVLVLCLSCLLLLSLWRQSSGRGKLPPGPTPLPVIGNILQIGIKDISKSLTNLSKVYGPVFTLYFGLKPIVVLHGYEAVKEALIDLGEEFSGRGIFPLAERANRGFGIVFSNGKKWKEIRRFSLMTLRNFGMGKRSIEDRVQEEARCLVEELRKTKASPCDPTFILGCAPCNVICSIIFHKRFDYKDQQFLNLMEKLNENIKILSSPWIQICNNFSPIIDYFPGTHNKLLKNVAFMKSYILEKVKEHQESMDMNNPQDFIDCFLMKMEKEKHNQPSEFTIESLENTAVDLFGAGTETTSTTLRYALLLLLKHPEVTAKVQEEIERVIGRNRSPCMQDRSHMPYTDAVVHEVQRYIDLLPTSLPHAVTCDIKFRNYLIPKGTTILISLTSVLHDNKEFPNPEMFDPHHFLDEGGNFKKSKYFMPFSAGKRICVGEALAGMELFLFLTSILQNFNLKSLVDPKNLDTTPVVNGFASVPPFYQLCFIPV
Method in brief: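 A luminogenic readout tracked human CYP2C9 (10nM) converting deoxyluciferin (100uM, at KM) in 25mM KPO4 during 60 min at 37C with regenerated NADPH. Values normalized to 57uM sulphaphenazole as complete inhibition.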

[6] = target: Cytochrome P450 2D6 (Homo sapiens) (UniProt P10635); assay: qHTS Assay for Inhibitors and Substrates of Cytochrome P450 2D6 (AID 891);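 further: luciferin methyl ether substrate demethylated by CYP2D6 with NADPH regeneration; nearly all actives have a fitted effect of over 60% in size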
Cytochrome P450 2D6 (Homo sapiens), sequence (P10635 whole entry, looked up): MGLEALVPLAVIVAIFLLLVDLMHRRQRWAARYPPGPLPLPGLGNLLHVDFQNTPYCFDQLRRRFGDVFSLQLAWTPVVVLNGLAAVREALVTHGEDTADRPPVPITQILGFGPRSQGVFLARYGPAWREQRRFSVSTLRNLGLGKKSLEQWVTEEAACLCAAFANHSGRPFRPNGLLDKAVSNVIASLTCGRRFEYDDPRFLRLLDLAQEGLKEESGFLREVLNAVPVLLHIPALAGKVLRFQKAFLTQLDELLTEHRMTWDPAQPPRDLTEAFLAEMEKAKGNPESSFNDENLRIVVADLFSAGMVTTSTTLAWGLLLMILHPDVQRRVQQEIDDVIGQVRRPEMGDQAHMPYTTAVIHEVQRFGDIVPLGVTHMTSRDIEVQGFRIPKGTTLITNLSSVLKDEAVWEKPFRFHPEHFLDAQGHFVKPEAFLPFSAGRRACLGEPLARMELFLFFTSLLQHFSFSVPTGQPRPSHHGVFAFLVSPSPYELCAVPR
Method in brief: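 Human CYP2D6 (5 nM) with 30 uM Luciferin-ME EGE (at Km) in 100 mM KPO4, compound preincubated 10 min, then NADPH regeneration system for 60 min at room temperature. Luciferin read by luminescence; normalized to 1.43 uM quinidine.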

[7] = target: Cytochrome P450 2C19 (Homo sapiens) (UniProt P33261); assay: qHTS Assay for Inhibitors and Substrates of Cytochrome P450 2C19 (AID 899); further: nearly all actives have a fitted effect of over 60% in size; further: potency means the concentration at half of the fitted maximal effect
Cytochrome P450 2C19 (Homo sapiens), sequence (P33261 whole entry, looked up): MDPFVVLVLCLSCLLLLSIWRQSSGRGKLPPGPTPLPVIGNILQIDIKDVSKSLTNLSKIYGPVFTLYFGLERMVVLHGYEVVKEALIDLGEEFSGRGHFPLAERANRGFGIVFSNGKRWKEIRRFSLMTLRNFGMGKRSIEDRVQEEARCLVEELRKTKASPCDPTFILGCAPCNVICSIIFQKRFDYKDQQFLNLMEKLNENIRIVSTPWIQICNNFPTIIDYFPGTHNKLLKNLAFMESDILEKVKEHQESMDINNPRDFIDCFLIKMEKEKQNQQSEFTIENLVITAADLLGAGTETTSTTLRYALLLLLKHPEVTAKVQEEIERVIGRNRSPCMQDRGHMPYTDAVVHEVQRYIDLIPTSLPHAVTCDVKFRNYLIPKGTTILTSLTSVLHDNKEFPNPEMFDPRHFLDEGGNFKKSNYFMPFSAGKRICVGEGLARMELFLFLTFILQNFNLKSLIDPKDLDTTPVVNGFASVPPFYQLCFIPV
Method in brief: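 NADPH-dependent conversion of Luciferin-H EGE (10uM, at KM) by 5nM enzyme in 50mM KPO4, 60 min at 37C following 10 min compound preincubation. Stopped with luciferin detection buffer; luminescence read after 20 min.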

[8] = target: 3',5'-cyclic-AMP phosphodiesterase 4B (Homo sapiens) (UniProt Q07343); assay: qHTS Assay for Inhibitors of PDE-IV (AID 607; active means well fitted activation curve with a large enough effect in the main read-out, with a control signal flat, not every such curve was filed as active)
3',5'-cyclic-AMP phosphodiesterase 4B (Homo sapiens), sequence (Q07343 whole entry, looked up): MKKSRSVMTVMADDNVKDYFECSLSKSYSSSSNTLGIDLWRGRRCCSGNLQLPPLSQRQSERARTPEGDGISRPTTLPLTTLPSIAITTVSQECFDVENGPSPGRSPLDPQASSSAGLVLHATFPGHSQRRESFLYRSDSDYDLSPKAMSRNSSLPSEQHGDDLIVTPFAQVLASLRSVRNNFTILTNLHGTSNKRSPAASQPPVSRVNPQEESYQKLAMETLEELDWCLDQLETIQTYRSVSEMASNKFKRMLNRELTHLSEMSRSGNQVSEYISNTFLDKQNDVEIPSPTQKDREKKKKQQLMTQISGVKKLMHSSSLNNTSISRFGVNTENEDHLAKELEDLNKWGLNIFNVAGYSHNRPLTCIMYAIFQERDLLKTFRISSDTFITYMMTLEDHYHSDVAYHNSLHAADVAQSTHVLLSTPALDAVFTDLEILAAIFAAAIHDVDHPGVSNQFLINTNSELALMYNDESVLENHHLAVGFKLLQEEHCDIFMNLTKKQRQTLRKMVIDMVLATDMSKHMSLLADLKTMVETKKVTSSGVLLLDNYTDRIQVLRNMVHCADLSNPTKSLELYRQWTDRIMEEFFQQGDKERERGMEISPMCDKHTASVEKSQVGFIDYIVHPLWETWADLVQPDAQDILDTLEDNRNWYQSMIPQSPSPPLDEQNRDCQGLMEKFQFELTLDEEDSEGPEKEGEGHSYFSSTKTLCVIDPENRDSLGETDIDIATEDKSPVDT
Method in brief: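 Live HEK293 cells with a modified cyclic nucleotide-gated (CNG) channel report intracellular cAMP via membrane-potential dye fluorescence (ex 535/em 590 nm). Endogenous PDE-IV was targeted. Compounds were tested at up to 22.9 uM final; RO 20-1724 100 uM served as control.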

[9] = target: Cytochrome P450 3A4 (Homo sapiens) (UniProt P08684); assay: qHTS Assay for Inhibitors and Substrates of Cytochrome P450 3A4 (AID 884); further: potency means the concentration at half of the fitted maximal effect; nearly all actives have a fitted effect of over 50% in size
Cytochrome P450 3A4 (Homo sapiens), sequence (P08684 whole entry, looked up): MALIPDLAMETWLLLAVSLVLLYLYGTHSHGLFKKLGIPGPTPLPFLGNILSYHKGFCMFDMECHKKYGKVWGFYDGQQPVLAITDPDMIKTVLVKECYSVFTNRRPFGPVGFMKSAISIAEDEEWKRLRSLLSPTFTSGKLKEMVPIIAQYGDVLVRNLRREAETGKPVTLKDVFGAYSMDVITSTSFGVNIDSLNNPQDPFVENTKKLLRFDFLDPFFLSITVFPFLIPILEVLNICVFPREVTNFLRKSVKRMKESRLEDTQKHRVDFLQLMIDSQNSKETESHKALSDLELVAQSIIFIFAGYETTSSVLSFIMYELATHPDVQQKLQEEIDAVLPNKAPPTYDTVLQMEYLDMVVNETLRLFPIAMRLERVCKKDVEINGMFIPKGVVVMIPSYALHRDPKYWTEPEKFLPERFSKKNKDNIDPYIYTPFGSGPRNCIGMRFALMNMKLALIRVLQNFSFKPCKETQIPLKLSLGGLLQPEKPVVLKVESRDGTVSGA
Method in brief: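 20 nM human CYP3A4 with 25 uM Luciferin-PPXE (at KM) in 200 mM KPO4, preincubated 10 min with compound; NADPH regeneration started a 60 min RT reaction. Luciferin detected by luminescence, normalized to 57 uM ketoconazole as full inhibition.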

[10] = target: Cytochrome P450 3A4 (Homo sapiens) (UniProt P08684); assay: qHTS Assay for Activators of Cytochrome P450 3A4 (AID 885); further: nearly all actives have a fitted effect of over 65% in size
Method in brief: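 Quantitative HTS format: compounds preincubated with 20nM human CYP3A4 and Luciferin-PPXE substrate at KM, reaction started by NADPH regeneration, stopped after 60 min, luciferase luminescence read 20 min later.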

[11] = target: DNA dC->dU-editing enzyme APOBEC-3G (Homo sapiens) (UniProt Q9HC16); assay: qHTS for inhibitors of Vif-A3G interactions: Validation (AID 588379)
DNA dC->dU-editing enzyme APOBEC-3G (Homo sapiens), sequence (Q9HC16 whole entry, looked up): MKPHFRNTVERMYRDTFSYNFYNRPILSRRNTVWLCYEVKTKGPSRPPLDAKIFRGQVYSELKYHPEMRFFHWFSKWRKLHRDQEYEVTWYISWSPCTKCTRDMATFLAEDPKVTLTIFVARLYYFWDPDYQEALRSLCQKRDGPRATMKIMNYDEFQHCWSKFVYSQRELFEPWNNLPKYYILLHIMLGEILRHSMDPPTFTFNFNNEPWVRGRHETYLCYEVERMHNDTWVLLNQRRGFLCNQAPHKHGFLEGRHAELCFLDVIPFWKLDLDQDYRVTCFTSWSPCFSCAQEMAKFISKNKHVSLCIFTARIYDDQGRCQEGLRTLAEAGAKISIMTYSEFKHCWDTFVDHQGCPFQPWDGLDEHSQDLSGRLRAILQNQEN
Method in brief: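 HeLa cells stably expressing Vif and A3G-eYFP, 700 cells/well, incubated overnight at 37 deg C, then exposed to compound overnight at 37 deg C. Inhibition of Vif-mediated degradation read as increased yellow fluorescence (Ex 488/Em 500-530) by laser-scanning cytometry.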

Question: Which Potency [1] does the source give for COc1ccc2c(c1)[C@]1(C)CCC[C@](C)(CO)[C@@H]1CC2 here?
Answer: Its Potency is 15.8 µM (active).

Question: And the Potency [2]?
Answer: Its Potency is > 46 µM.

Question: What about the Potency [3] of the same molecule?
Answer: Its Potency is > 46 µM.

Question: What about the Potency [4] of the same molecule?
Answer: Its Potency is “inactive”.

Question: And the Potency [5]?
Answer: Its Potency is 7.94 µM (active).

Question: And the Potency [6]?
Answer: Its Potency is “inactive”.

Question: What about the Potency [7] of the same molecule?
Answer: Its Potency is 3.16 µM (active).

Question: Which results are given for O=c1cc(-c2ccc(O)c(O)c2)oc2cccc(O)c12?
Answer: Potency [1]: 0.158 µM (active); Potency [2]: > 46 µM; Potency [3]: > 46 µM; Potency [8]: inactive; Potency [5]: 7.94 µM (active); Potency [9]: 15.8 µM (active); Potency [10]: inactive; outcome [11]: inactive

Question: Which Potency [1] does the source give for CC(=O)Oc1ccc(/C=C\C(=O)C[C@@H]2O[C@@H](Oc3cc(OC(C)=O)c4c(c3)O[C@@H](c3ccc(OC(C)=O)cc3)CC4=O)[C@H](OC(C)=O)[C@H](OC(C)=O)[C@@H]2OC(C)=O)cc1 here?
Answer: Its Potency is “inactive”.

Question: And the Potency [2]?
Answer: The Potency was > 46 µM.

Question: What about the Potency [3] of the same molecule?
Answer: The Potency was > 46 µM.

Question: What about the Potency [4] of the same molecule?
Answer: The Potency was “inactive”.

Question: What about the Potency [8] of the same molecule?
Answer: Its Potency is “inactive”.

Question: And the Potency [5]?
Answer: Its Potency is “inactive”.

Question: What about the Potency [7] of the same molecule?
Answer: The Potency was “inactive”.

Question: For CC(C)C[C@H](NC(=O)[C@@H](NC(=O)N[C@@H](Cc1ccccc1)C(=O)O)[C@H]1CCN=C(N)N1)C(=O)N[C@H](C=O)Cc1ccccc1, which Potency [1] is on record?
Answer: Its Potency is “inactive”.

Question: And the Potency [2]?
Answer: The Potency was > 46 µM.

Question: What about the Potency [3] of the same molecule?
Answer: Its Potency is > 46 µM.

Question: And the Potency [4]?
Answer: The Potency was “inactive”.

Question: What about the Potency [5] of the same molecule?
Answer: Its Potency is “inactive”.

Question: And the Potency [6]?
Answer: Its Potency is “inactive”.

Question: C=C1CC[C@@H](O)C/C1=C/C=C1\CCC[C@]2(C)[C@@H]1CC[C@H]2[C@@H](C)/C=C\[C@@H](C)C(C)C was tested. Which Potency [1] did it give?
Answer: The Potency was “inactive”.

Question: What about the Potency [2] of the same molecule?
Answer: The Potency was > 46 µM.

Question: And the Potency [3]?
Answer: Its Potency is > 46 µM.

Question: What about the Potency [4] of the same molecule?
Answer: Its Potency is “inactive”.

Question: And the Potency [5]?
Answer: Its Potency is 20 µM (active).

Question: What about the Potency [6] of the same molecule?
Answer: The Potency was “inactive”.

Question: And the Potency [7]?
Answer: The Potency was 20 µM (active).

Question: Which results are given for O=c1c(O)c(-c2cccc(O)c2)oc2ccccc12?
Answer: Potency [1]: 0.501 µM (active); Potency [2]: > 46 µM; Potency [3]: > 46 µM; Potency [5]: 15.8 µM (active); Potency [9]: 15.8 µM (active); Potency [10]: inactive; Potency [7]: 25.1 µM (active); outcome [11]: inactive

Question: What does the source list for Cc1ccc(C(=O)[C@@H]2[C@@H]3[C@@H](C(=O)[C@@H]4OC[C@H]3O4)[C@@H]3C=Cc4ccccc4N23)cc1?
Answer: Potency [1]: 15.8 µM (active); Potency [2]: > 46 µM; Potency [3]: > 46 µM; Potency [8]: inactive; Potency [5]: 10 µM (active); Potency [7]: 15.8 µM (active)

Question: What does the source list for CC(=O)[C@H]1[C@H]2[C@H](C(=O)[C@@H]3OC[C@H]2O3)[C@@H]2c3ccccc3C=CN12?
Answer: Potency [1]: 31.6 µM (active); Potency [2]: > 46 µM; Potency [3]: > 46 µM; Potency [4]: inactive; Potency [8]: inactive; Potency [6]: inactive
